Bioassay records from PubChem BioAssay.
This is a sample that favours compounds with a hit; in the whole collection about 2.9% have one here.
ZTA counter – counter-screen for EBNA-1 inhibitors: inhibitors of Epstein-Barr virus ZTA; inhibition, % at 11 µM; P03206; AID 2234; actives 0.15% (n = 320,000); ZTA-DNA binding, fluorescence polarization; in the data active means inhibition above about 33%
Target sequence (P03206 whole entry, looked up): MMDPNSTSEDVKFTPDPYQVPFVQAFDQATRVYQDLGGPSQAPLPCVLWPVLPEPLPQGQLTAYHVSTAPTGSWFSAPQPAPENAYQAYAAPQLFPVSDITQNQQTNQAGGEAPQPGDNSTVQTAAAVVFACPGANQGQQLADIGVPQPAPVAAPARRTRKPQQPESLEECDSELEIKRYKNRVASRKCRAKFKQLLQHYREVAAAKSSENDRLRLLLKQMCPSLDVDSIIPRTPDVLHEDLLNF
pPAFAH FP inh – inhibitors of human plasma PAF acetylhydrolase (pPAFAH); inhibition, % at 3.39 µM; actives 1.5% (n = 330,000); recombinant pPAFAH, FP-rhodamine probe fluorescence polarization; Q13093;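 active means inhibition above the mean inhibition across the screen plus 3 SD, cut at about 25% in these data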;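 further: inhibitors block binding of the rhodamine activity-based probe so polarization drops; 0% = enzyme with DMSO and 100% = wells lacking pPAFAH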
PAFAH1B3 inh – inhibitors of human PAFAH1B3; actives 0.28% (n = 340,000); recombinant PAFAH1B3, FP-rhodamine probe, fluorescence polarization; AID 492972; inhibition, % at 3.39 µM; Q15102;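 active means inhibition above the screen-wide average of all tested compounds plus 3 SD, cut at about 25% in these data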;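 further: 0% = enzyme with DMSO only and 100% = wells lacking PAFAH1B3 protein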
Target sequence (Q15102 whole entry, looked up): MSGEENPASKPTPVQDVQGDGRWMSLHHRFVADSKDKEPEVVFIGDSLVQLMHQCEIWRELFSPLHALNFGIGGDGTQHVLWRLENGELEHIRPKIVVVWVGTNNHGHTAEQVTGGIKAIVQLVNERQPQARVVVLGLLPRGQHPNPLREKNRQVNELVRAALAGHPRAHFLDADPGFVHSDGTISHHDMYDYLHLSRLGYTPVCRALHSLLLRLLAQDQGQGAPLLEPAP
EBNA-1 inh – blocks EBNA-1 binding to DNA. EBNA-1 DNA binding, fluorescence polarization. inhibition, % at 14.8 µM. actives 0.34% (n = 300,000). AID 1950; in the data active means inhibition above about 28%
PAFAH2 FP inh – inhibitors of human PAFAH2 | recombinant PAFAH2, FP-rhodamine activity probe, fluorescence polarization | actives 0.99% (n = 340,000) | inhibition, % at 3.39 µM | Q99487;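 active means inhibition above the mean over all tested compounds plus 3 SD, cut at about 30% in these data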;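 further: inhibitors block probe labeling of enzyme so polarization drops; 0% = enzyme with DMSO and 100% = wells lacking PAFAH2 protein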
PAFAH1B2 inh – blocks human PAF acetylhydrolase 1b catalytic subunit 2 | P68402 | inhibition, % at 3.39 µM | actives 1.2% (n = 340,000) | recombinant PAFAH1B2, FP-rhodamine activity probe, fluorescence polarization;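 active means inhibition above the mean of all tested compounds plus 3 SD, cut at about 24% in these data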;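 further: 0% = enzyme with DMSO and 100% = wells lacking PAFAH1B2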
Target sequence (P68402 whole entry, looked up): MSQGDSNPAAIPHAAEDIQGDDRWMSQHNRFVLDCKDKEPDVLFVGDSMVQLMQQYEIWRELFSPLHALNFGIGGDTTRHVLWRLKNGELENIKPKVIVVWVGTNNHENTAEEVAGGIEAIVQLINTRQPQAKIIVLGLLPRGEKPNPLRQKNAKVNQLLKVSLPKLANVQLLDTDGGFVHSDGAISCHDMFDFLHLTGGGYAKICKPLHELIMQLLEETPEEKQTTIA
pPAFAH confirm – confirmation of human plasma PAF acetylhydrolase (pPAFAH) inhibitors | shares compounds with pPAFAH FP inh | recombinant pPAFAH, FP-Rh probe fluorescence polarization | inhibition, % at 3.39 µM | actives 72% (n = 2,300) | AID 463230;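 active means mean inhibition of the triplicate above the hit cutoff set for the earlier primary screen, cut at about 25% in these data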;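 further: 0% = enzyme with DMSO and 100% = wells lacking pPAFAH enzyme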
Starred values were filed as active, the others as inactive; · = no result given.

SMILES | ZTA counter | pPAFAH FP inh | PAFAH1B3 inh | EBNA-1 inh | PAFAH2 FP inh | PAFAH1B2 inh | pPAFAH confirm
Cc1ccc2[nH]c3c(N4CCN(Cc5ccccc5)CC4)ncnc3c2c1 | 0.2 | 3.9 | -4.0 | -6.8 | 8.4 | 5.2 | ·
COc1ccccc1NS(=O)(=O)c1ccc(C)c(C(N)=O)c1 | -16.1 | 58.1* | 3.4 | 5.9 | 3.2 | -2.4 | 1.2
CN(C(=O)c1cccnc1)c1nnc(-c2cnccn2)s1 | 2.2 | 4.8 | -2.7 | -2.5 | 3.1 | 2.1 | ·
O=C(NN1C(=O)/C(=C/C=C/c2ccco2)SC1=S)c1ccccc1O | 49.0* | 77.8* | 26.2* | 36.8* | 59.2* | 18.6 | 67.3*
CC(C)c1ccccc1NC(=O)COC(=O)c1cccnc1 | 7.1 | 1.3 | 1.2 | 4.5 | 2.2 | -2.9 | ·
CC(=O)N/C(=C\c1ccccc1)C(=O)OCC(=O)NC1CCS(=O)(=O)C1 (centres undefined) | 2.0 | -0.5 | 2.5 | · | 0.1 | -2.3 | ·
COc1ccc(CN(C)CC(=O)Nc2cccc(S(=O)(=O)N(C)c3ccccc3)c2)c(OC)c1 | -3.5 | 2.2 | 5.2 | · | 2.1 | 0.0 | ·
CC(OC(=O)c1ccccc1Nc1ccc(SC(F)F)cc1)C(N)=O (centres undefined) | 12.2 | 35.3* | 4.3 | -7.7 | -2.5 | 3.7 | 23.5
On1nnc2ccccc21 | -10.6 | -6.7 | 6.2 | -3.3 | -6.2 | 0.6 | ·
O=C(Nc1ccc(N2CCCC2)cc1)c1cc(Br)ccc1Cl | -11.0 | 47.0* | 5.7 | -4.7 | 1.8 | 3.5 | 5.3
O=C1C(CSCc2ccccc2)NC(=S)N1c1ccccc1 (centres undefined) | 4.0 | 37.1* | · | 17.2 | · | · | -1.3
Cc1cc(NC(=O)CSc2sc3c(O)cc(=O)[nH]c3c2C#N)ccc1Br | -7.8 | 51.9* | 8.7 | -4.1 | -4.8 | 6.8 | 26.6*
Cc1nnc(SCC(=O)c2ccc(C(C)C)cc2)s1 | -1.5 | -1.0 | 14.6 | -2.1 | -5.3 | 5.4 | ·
CC(Oc1ccccc1F)C(=O)NNC(=O)CCNC(=O)c1ccccc1Cl (centres undefined) | -7.7 | 53.9* | 3.1 | -3.3 | -1.1 | 3.7 | -0.9
CCOc1ccc(C2OC34CCCCC3C(C#N)(C#N)C2(C#N)C(=N)O4)cc1OC (centres undefined) | -16.9 | 41.9* | 43.4* | -10.2 | 45.9* | 36.8* | 1.4
CCOC(=O)/C(C#N)=C/Nc1ccccc1NS(=O)(=O)c1cccc(C(C)=O)c1 | 13.8 | 35.4* | 5.4 | 0.8 | 0.9 | -1.6 | 8.9
C=CCSC(=C(C#N)C#N)c1cc2c([nH]1)CCCC2 | 15.4 | 11.8 | 13.7 | -11.9 | -2.5 | 1.0 | ·
COc1ccccc1N(Cc1ccccc1)S(=O)(=O)c1cccc(C(=O)N2CCCCC2)c1 | · | 1.3 | 4.9 | · | 2.6 | 4.9 | ·
Cc1ccc(NC(=O)COc2cccc(/C=C3\SC(=S)N(CCC(=O)O)C3=O)c2)cc1Cl | 25.4 | 40.2* | 0.9 | 10.9 | 5.8 | 5.0 | 26.6*
Cc1cc(O)c(Sc2ncn[nH]2)cc1NS(=O)(=O)c1ccc(Cl)cc1 | -11.7 | 1.6 | -1.3 | · | -4.2 | 1.6 | ·
COc1ccc(-c2cc(OC(=O)c3ccc(F)cc3)c3c(C)oc(C)c3c(=O)c2)cc1 | 0.3 | 13.2 | · | 5.2 | · | · | ·
CC(=O)N1CCN(c2ccc(Nc3ncnc4c3oc3ccccc34)cc2)CC1 | -5.5 | 69.3* | 4.6 | -10.2 | -5.7 | 0.3 | 67.0*
O=C(/C=C/c1ccco1)OCC(=O)c1ccc(OC(F)F)cc1 | -14.0 | 54.9* | 5.6 | · | 2.9 | 2.0 | 8.1
CCOC(=O)CN1C(=O)C(=O)N(Cc2ccccc2F)C1=O | 9.1 | 5.9 | 6.5 | -1.1 | -9.1 | -2.5 | ·
O=[N+]([O-])C1=C(Nc2cccc3ccccc23)CS(=O)(=O)C1 | -4.2 | 38.8* | 7.3 | 6.2 | 3.1 | 10.0 | 4.5
SMILES | ZTA counter | pPAFAH FP inh | PAFAH1B3 inh | EBNA-1 inh | PAFAH2 FP inh | PAFAH1B2 inh | pPAFAH confirm
O=C(c1ccc2nc(-c3ccco3)c(-c3ccco3)nc2c1)N1CCN(c2ncccn2)CC1 | 9.2 | 48.9* | 20.9 | 8.3 | 13.6 | 2.2 | 12.6
CCOC(=O)c1c(C)[nH]c(N=Nc2cc(C(=O)O)cc(C(=O)O)c2)c1C | 9.7 | 35.0* | 8.5 | 9.5 | 5.7 | -3.1 | 2.4
NS(=O)(=O)c1ccc(N2CCCC2=O)c([N+](=O)[O-])c1 | 8.2 | 43.5* | 4.9 | -8.6 | 2.3 | 6.2 | 4.5
Cc1ccccc1C1C(C#N)=C2NC(=O)c3c(sc4c3CCCCC4)N2C2=C1C(=O)CC(C)(C)C2 (centres undefined) | 9.7 | 3.0 | · | 2.2 | · | · | ·
Cc1cc(NC(=O)CSCC(=O)N(C)Cc2ccc(Cl)c(Cl)c2)no1 | -7.7 | -0.9 | 1.5 | -7.3 | -4.8 | 0.1 | ·
COc1ccccc1-c1nnc(-c2ccc(C)cc2)o1 | 10.3 | 2.6 | -4.6 | -0.7 | 8.4 | -1.3 | ·
CCOC(=O)C1CCCCN1S(=O)(=O)c1ccc2c(c1)CC(C)N2C(=O)C1CCC1 (centres undefined) | -4.2 | 2.1 | 8.6 | -7.3 | -0.7 | 5.8 | ·
Cc1ccc(S(=O)(=O)NCc2n[nH]c(=S)n2C)cc1 | -6.0 | 1.8 | 0.3 | -14.5 | 8.0 | 5.0 | ·
C=CCn1c(SCC(=O)N2CCCCC2)nnc1-c1ccncc1 | 1.1 | 7.5 | 1.6 | -11.9 | -1.4 | 1.3 | ·
Cc1ccccc1NC(=O)COC(=O)C1=COCCO1 | -16.2 | 0.0 | 6.7 | · | 20.6 | 2.6 | ·
CC(=O)N1CCN(c2ccc(NCc3ccc(Br)o3)cc2)CC1 | 0.8 | 11.4 | 11.4 | · | 3.0 | 1.3 | ·
O=C(N/N=C1/CCSC1)c1cc(Br)ccc1O | -3.9 | 36.9* | 14.4 | 0.4 | 15.7 | 9.6 | 11.5
Cc1cc(C(=O)CSc2nc(N)cc(=O)[nH]2)c(C)n1-c1ccc(OC(F)F)cc1 | -9.5 | 59.6* | -0.6 | -5.0 | -0.5 | -0.2 | 70.6*
COC(=O)c1ccccc1NC(=O)/C=N/O | -4.9 | 1.6 | 19.7 | -8.8 | 8.3 | 5.3 | ·
CCOc1ccc(Nc2nc(N(C)c3ccccc3)nc(N)c2[N+](=O)[O-])cc1 | 8.9 | 2.6 | -3.1 | 14.0 | -3.6 | 3.7 | ·
Cc1ccc(N=C2NC(=O)/C(=C/C=C/c3ccco3)S2)cc1 | -3.7 | 68.2* | 12.7 | 2.2 | 21.4 | 0.5 | 33.1*
COc1cccc(CNC(=O)CCC2CCCN(Cc3cc(Cl)ccc3O)C2)c1 (centres undefined) | -0.9 | 92.2* | -4.6 | -1.6 | 1.2 | 3.7 | 68.3*
Cc1nn(-c2ccccc2)c(=O)c2ccccc12 | 2.0 | -2.1 | 9.0 | -6.4 | 13.3 | 1.8 | ·
N#Cc1c(SCC(=O)Nc2cccc(C(F)(F)F)c2)sc2c(O)cc(=O)[nH]c12 | -6.5 | 40.4* | 13.3 | -10.8 | 17.7 | 10.6 | 10.6
